Compounds without any hit were thinned out: in the full panel of roughly 83,000, 20% have a hit.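 Compound tested at a single concentration for 48 hours in 96-well plates; a percent growth value below 10 was scored as active.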 Values without a mark were called inactive. The source made the active and inactive calls.

From PubChem BioAssay (NCI) come the findings set out here.

Holding throughout (test): NCI-60 one-dose screen, 48 h (100 = growth as untreated, 0 = no growth, -100 = all killed)
Common to all, as to conditions: 10 µM unless noted

In experiment [1] the test system is SR leukemia.
The subject of experiment [2] is RPMI-8226 leukemia.
Experiment [3] deals with OVCAR-8 ovarian.
The subject of experiment [4] is OVCAR-5 ovarian.
For experiment [5], the system named is OVCAR-4 ovarian.
The subject of experiment [6] is SK-OV-3 ovarian.
Experiment [7] relates to OVCAR-3 ovarian.
The subject of experiment [8] is HS 578T breast.
Experiment [9] concerns NCI/ADR-RES ovarian.
In experiment [10] the test system is IGROV1 ovarian.

On to `CN[C@]12CC3(C=CC(=O)C=C3)O[C@@]1(Cc1ccc(OC)cc1)N(C)C(=O)N2`, for which the growth in experiment [1] was 8.34% (active); in [2], -3.85% (active); in experiment [3], 15.6%; in experiment [4], 18.3%; in experiment [5], 32.2%; in experiment [6], 85.7%. Besides, the values for the growth in [7], in experiment [8] and in experiment [9] were 11.2%, 96.8% and 55.6%, respectively.

Turning to `CCCCCCCCCCCCCCCCCCOc1ccccc1CC(=O)OCC[N+]1(C)CCCC1`, the growth is 17.8% in experiment [1]; 21.6% in experiment [2]; 11.9% in experiment [3]; 37.3% in experiment [4]; 27.9% in [5]; 94.1% in experiment [6]. In addition, the growth in experiment [10] is -58% (active); in experiment [8], 30.3%; in experiment [9], 82.3%.

For the molecule `O=C(Cn1c(-c2ccc([N+](=O)[O-])cc2)nc2ccccc21)NNC(=O)c1cccnc1`, the growth in experiment [1] is 75.9%; in [2], 77.6%; in experiment [3] it was 85.1%; in experiment [4] it was 101%; in experiment [5], 96.5%; in [6], 102%. Further, the growth in [7] is 97.3%; in experiment [8] it was 101%; in [9] it was 87.9%.

In the case of `O=C(NNC(=O)c1ccc(-n2cc(-c3ccccc3)nn2)cc1)Nc1ccccc1`, the growth in experiment [1] is 110%; in experiment [2], 102%; in [3], 95.9%; in experiment [4], 120%; in experiment [5] it was 104%; in [6], 85.2%. Moreover, the growth is 103% in experiment [10], 92.2% in [8] and 107% in [9].

With `O=C1Nc2ccccc2[C@]12CC(c1ccccc1)=NN2`, the growth was 21.6% in experiment [1]; 39% in experiment [2]; 65.8% in [3]; 61.7% in [4]; 84.5% in experiment [5]; 57.1% in experiment [6]. For the same molecule, the growth in [7] was 27.7%; in [8], 58.4%; in [9] it was 44.9%.

As to `CO/N=C(/C)c1ccc(NC(=O)CSc2nnc(-c3ccncc3)n2-c2ccccc2)cc1`, the growth was 99.6% in [1]; 80.8% in [2]; 1.47% (active) in experiment [3]; 79.5% in [4]; -30.7% (active) in experiment [5]; 24.1% in [6]. The growth was 33.4% in experiment [10], -0.835% (active) in experiment [8] and 0.0208% (active) in experiment [9].

With `CC(C)CCC[C@@H](C)[C@H]1CC[C@H]2[C@@H]3CC=C4C[C@@H](C(C(=O)O)C(=O)O)CC[C@]4(C)[C@H]3CC[C@]12C`, the growth is -39.7% (active) in experiment [1]; -26.9% (active) in experiment [2]; -19.8% (active) in [3]; 45.2% in [4]; 0.439% (active) in [5]; -5.5% (active) in experiment [6]. The growth in experiment [10] is -35.5% (active); in experiment [8], -12.7% (active); in experiment [9] it was -1.29% (active).

Regarding `CC1Cc2c(Cl)ncnc2N(C)c2ccc(F)cc21` (configuration not stated), the growth in experiment [1] was 95.3%; in experiment [2] it was 98.4%; in [3], 91.9%; in experiment [4], 99.9%; in [5], 95.4%; in experiment [6] it was 89.6%. The growth in experiment [10] was 105%; in [8], 64.1%; in [9], 101%.

With `COc1ccc(CC(C#N)c2cc3ccccc3[nH]2)cc1` (configuration not stated), the growth in experiment [1] is 96.1%; in experiment [2] it was 71.4%; in [3] it was 90.8%; in experiment [4], 94.1%; in experiment [5], 95.4%; in experiment [6], 94.4%. Besides, the growth in [10] was 94.7%; in experiment [8], 90.8%; in [9], 92.8%.

Consider `O=C(CCC(=O)N/N=C/c1ccccc1O)N/N=C/c1ccccc1O`, for which the growth was 27% in [1]; 83% in experiment [2]; 46.4% in experiment [3]; 82.7% in [4]; 26.2% in [5]; 50.8% in experiment [6]. Also, the growth in experiment [10] is 48.5%; in experiment [8] it was 76.9%; in [9], 46.9%.

For `O=C1N(Cc2ccccc2Cl)c2ccccc2C12NN=C(c1cccc(Cl)c1)S2` (configuration not stated), the growth in [1] is -1.58% (active); in experiment [2], 30.5%; in experiment [3], -23.5% (active); in experiment [4], 9.45% (active); in experiment [5], -13.9% (active); in experiment [6], -5.89% (active). Besides, the growth is 4.87% (active) in experiment [7], 3.21% (active) in experiment [8] and -17% (active) in experiment [9].

For `COc1ccc2cc(-c3ccc(NC(C)=O)c(=O)o3)ccc2c1`, the growth in experiment [1] is 88.2%; in [2], 96.3%; in [3], 97.1%; in [4], 95%; in experiment [5], 101%; in experiment [6], 94.6%. The figures for the growth in experiment [10] and in experiment [9] were 108% and 103%, respectively.

For `CCCc1cc(NC)nc(S(=O)(=O)CC)n1`, the growth is 102% in [1]; 101% in [2]; 110% in experiment [3]; 101% in experiment [4]; 115% in experiment [5]; 116% in [6]. For the same molecule, the growth was 105% in experiment [10], 108% in experiment [8] and 104% in [9].

As for `O=C(Cn1c(=O)sc2nc3ccccc3nc21)Nc1ncc(Cc2cccc(Cl)c2Cl)s1`, the growth in experiment [1] is 101%; in experiment [2], 97.5%; in experiment [3] it was 97%; in experiment [4], 101%; in experiment [5], 102%; in experiment [6] it was 95.1%. The growth in experiment [7] was 111%; in experiment [8] it was 90.2%; in experiment [9], 89.6%.

As for `CN1CCN(Cc2ccc3c(NNC(=O)c4ccccc4)nc4cc(F)ccc4n23)CC1`, the growth in experiment [1] is 7.6% (active); in experiment [2], 26.4%; in experiment [3], 17.6%; in experiment [4], 59.2%; in [5], 24.1%; in experiment [6], 37.1%. Further, the growth in experiment [7] is 38.9%; in experiment [8], 70.6%; in experiment [9] it was 8.77% (active).

`C#CCn1cnc2c(Nc3cccc(NC(=O)C=C)c3)ncnc21`: the growth is 68.5% in [1]; 81.9% in experiment [2]; 76.2% in experiment [3]; 82% in experiment [4]; 86.6% in experiment [5]; 73.5% in experiment [6]. In addition, the growth in [10] was 74.8%; in experiment [8] it was 74.5%; in experiment [9], 92.5%.

`Cc1ccc(-c2nc3nc(-c4ccccc4)nc(N4CCNCC4)c3o2)cc1`: the growth in [1] was -43% (active); in [2], -61.5% (active); in experiment [3], -73.8% (active); in experiment [4], -89.8% (active); in experiment [5] it was -82% (active); in [6] it was -99.6% (active). For the same molecule, the growth in experiment [7] was -89.7% (active); in [8], -51.4% (active).

Turning to `Nc1ncnc2c1N=C(c1ccc3c(c1)OCO3)CC(c1ccc([N+](=O)[O-])cc1)N2` (configuration not stated), the growth is 45.6% in experiment [1]; 46.2% in experiment [2]; 87.3% in [3]; 75.8% in [4]; 99% in experiment [5]; 86% in [6]. Moreover, the growth in experiment [7] was 103%; in experiment [8], 74%; in experiment [9], 82%.

Take `CCOC(=O)c1ccc2[nH]c(O)c(C(=Nc3ccc(N(C)C(=O)CN4CCN(C)CC4)cc3)c3ccccc3)c2c1`: the growth in experiment [1] is -20.7% (active); in experiment [2], -28.2% (active); in experiment [3] it was -11.9% (active); in experiment [4], -14% (active); in [5] it was -71.1% (active); in experiment [6] it was -20.3% (active). For the same molecule, the growth was -33.6% (active) in experiment [10], -5.29% (active) in [8] and 53.1% in experiment [9].

For the molecule `N#CC1=C(N)Oc2c(sc3c(F)cccc23)C1c1ccc(F)cc1` (configuration not stated), the growth in experiment [1] was 30.6%; in experiment [2] it was 18.1%; in experiment [3], 21.4%; in experiment [4], 61.5%; in experiment [5], 60.8%; in experiment [6] it was 31.8%. The growth in [10] is 33.9%; in experiment [8], 24.6%; in experiment [9], 4.36% (active).

For `O=S(=O)(NCCCNc1nccc(-c2c(-c3ccc(F)c(O)c3)nc3occn23)n1)c1ccccc1`, the growth in [1] is 70.2%; in experiment [2], 78.2%; in [3] it was 94.8%; in experiment [4] it was 121%; in [5], 104%; in [6] it was 79.4%. Besides, the growth in experiment [7] was 97.9%; in experiment [8], 87.3%; in [9] it was 118%.

As to `COc1ccc(-c2csc(N(C(=O)N3CCN(c4cc5c(cc4F)c(=O)c(C(=O)O)cn5C4CC4)CC3)c3ccccc3)n2)cc1`, the growth in [1] is 10.4%; in [2], 16%; in experiment [3] it was 15.5%; in experiment [4] it was 12.8%; in [5], 33.3%; in [6], 21.8%. The growth was 17.1% in experiment [10] and 11.8% in experiment [9].

On to `CS(=O)(=O)Nc1cc(-c2ccc3ncnc(Nc4ccc5c(cnn5Cc5ccccn5)c4)c3c2)cnc1Cl`, for which the growth in experiment [1] is 58.3%; in experiment [2], 68.8%; in experiment [3], 90.3%; in experiment [4], 68.5%; in [5] it was 91.5%; in experiment [6], 89.7%. Also, the growth in experiment [7] was 44.1%; in experiment [8], 25.4%; in [9], 93.3%.

Regarding `CN1C(=O)N(C)C2Nn3c(s/c(=C\c4ccc(C(F)(F)F)cc4)c3=O)=NC21` (configuration not stated), the growth in experiment [1] is 96.9%; in [2], 106%; in [3], 108%; in experiment [4] it was 103%; in experiment [5], 102%; in experiment [6], 111%. The figures for the growth in experiment [10] and in experiment [9] were 101% and 99.8%, respectively.

Consider `CCOC(=O)c1cn2ncnc(Oc3ccc(NC(=O)NC4CCCCC4)c(Cl)c3)c2c1C`, for which the growth in experiment [1] is 73.8%; in experiment [2] it was 90.9%; in experiment [3], 74%; in [4], 93.5%; in experiment [5], -0.664% (active); in [6] it was 108%. The results for the growth in [10], in experiment [8] and in [9] were 81.4%, 36.1% and 59%, respectively.

Turning to `N#Cc1cccc(-c2c(-c3ccc4ccccc4c3)oc3ccccc3c2=O)c1`, the growth in [1] is 9.67% (active); in [2], 46.2%; in [3] it was 62.4%; in [4], 53.3%; in [5] it was 68.1%; in [6] it was 51%. Further, the values for the growth in experiment [7], in experiment [8] and in [9] were 40.2%, 69% and 27.2%, respectively.

`O=C(Cn1cc(CN2CCCCCC2)nn1)Nc1ccc2c(ccn2Cc2ccccc2)c1`: the growth in [1] was 36.8%; in [2] it was 64.3%; in experiment [3], 98.4%; in experiment [4], 105%; in experiment [5], 87%; in experiment [6], 82.7%. Also, the figures for the growth in experiment [10], in [8] and in experiment [9] were 94%, 88.5% and 102%, respectively.

With `Cc1ccc(/C=N/Nc2nc(Nc3ccccc3)nc(-n3nc(C)cc3C)n2)cc1`, the growth was 36.2% in experiment [1]; 32.9% in experiment [2]; 21.6% in [3]; 59.5% in experiment [4]; 27.6% in experiment [5]; 69.3% in [6]. Moreover, the figures for the growth in experiment [10], in experiment [8] and in [9] were 5.33% (active), 78.9% and 13.1%, respectively.

On to `O=C1/C(=C/c2ccc(Cl)cc2)COc2ccc(O)c(O)c21`, for which the growth was 15% in [1]; 1.87% (active) in [2]; 4.8% (active) in [3]; -22.9% (active) in [4]; 27.6% in experiment [5]; 65.7% in experiment [6]. For the same molecule, the growth in experiment [7] is -27.2% (active); in experiment [8] it was 20.4%; in experiment [9] it was 3.66% (active).
